# Results published in PubChem BioAssay (EPA / NIEHS).
# Inconclusive results are not listed. Active and inactive are the calls of the source. The calls were made as follows: active = hit-call score of the fitted dose curve at least 0.9, where 1 is the maximum; inconclusive = response in the unintended direction; inactive = score below 0.9.
# Assays:
# [1] = target: Estrogen receptor (Homo sapiens) (UniProt P03372); assay: CCTE_Deisenroth_AIME_96WELL_LUC_Active: CCTE's 96-well Estrogen Receptor Transactivation Assay with AIME metabolic competence (ERTA luciferase; metabolism positive), Deisenroth Lab (AID 2284023)
# Estrogen receptor (Homo sapiens), sequence (P03372 whole entry, looked up): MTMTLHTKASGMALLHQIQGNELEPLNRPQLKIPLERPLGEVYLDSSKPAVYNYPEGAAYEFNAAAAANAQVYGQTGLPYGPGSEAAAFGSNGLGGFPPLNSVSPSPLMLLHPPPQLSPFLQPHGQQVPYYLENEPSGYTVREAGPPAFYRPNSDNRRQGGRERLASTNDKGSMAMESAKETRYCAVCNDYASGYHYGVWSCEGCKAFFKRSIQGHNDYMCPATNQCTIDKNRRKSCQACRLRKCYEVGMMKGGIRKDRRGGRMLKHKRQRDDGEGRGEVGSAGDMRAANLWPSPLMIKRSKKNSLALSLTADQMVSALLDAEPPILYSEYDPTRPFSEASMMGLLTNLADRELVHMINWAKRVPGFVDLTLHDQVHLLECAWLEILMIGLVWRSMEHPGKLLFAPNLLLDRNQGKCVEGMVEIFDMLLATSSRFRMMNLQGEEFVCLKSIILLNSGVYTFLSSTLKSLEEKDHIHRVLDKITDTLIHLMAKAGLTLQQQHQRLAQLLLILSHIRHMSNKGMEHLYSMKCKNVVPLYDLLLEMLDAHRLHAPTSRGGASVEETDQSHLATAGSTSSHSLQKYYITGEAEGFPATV
# Procedure, shortened: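 Chemicals pre-incubated 2 h with alginate-immobilized phenobarbital/beta-naphthoflavone-induced male Sprague Dawley rat liver S9, then medium transferred to VM7Luc4E2 cells for 24 h luciferase read-out. 10-point series 0.002 - 200 uM; fitted relative to 17beta-estradiol.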
# [2] = target: Estrogen receptor (Homo sapiens) (UniProt P03372); assay: CCTE_Deisenroth_AIME_96WELL_LUC_Inactive: CCTE's 96-well Estrogen Receptor Transactivation Assay without AIME metabolic competence (ERTA luciferase; metabolism negative), Deisenroth Lab (AID 2284025)
# Procedure, shortened: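 VM7Luc4E2 breast cells, luciferase read 24 h after dosing with medium pre-incubated 2 h on alginate-water lids (metabolism negative). 10-point series 0.002–200 uM, single technical replicate, n≥4; fit relative to 17beta-estradiol.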
compound,measurement,setting,value
C/C(=C\c1ccccc1)c1ccccc1,AC50,[1],20.6 µM (active)
same,AC50,[2],37.2 µM (active)
